According to PubChem BioAssay (Tox21):
Inconclusive results are not listed. Active and inactive are the calls of the source. Unless noted, calls come from the whole dose curve; as a rule, active = well fitted curve in the direction sought with a large enough effect in the repeat runs; inconclusive = weak or mixed curves; inactive = no such curve, though single readings can be large; an effect the other way counts as inactive or inconclusive.

Tests used:
[1] = qHTS assay to identify small molecule antagonists of the androgen receptor (AR) signaling pathway using the MDA cell line in the presence of 0.5 nM R1881 - cell viability counter screen (AID 1259242); note: nearly all actives have a fitted effect of over 45% in size; note: potency is the fitted concentration of half-maximal effect
Summary of the method: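 MDA-kb2 cells (human breast carcinoma, stably carrying MMTV-luciferase reporter) were exposed to compounds with 0.5 nM R1881 (final) for 16 hr at 37C, 0% CO2; viability then read as live-cell protease fluorescence (CellTiter-Fluor, 30 min) in the same wells.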

[2] = molecular target: Androgen receptor (Homo sapiens) (UniProt P10275); experiment: qHTS assay to identify small molecule antagonists of the androgen receptor (AR) signaling pathway using the MDA cell line in the presence of 0.5 nM R1881 (AID 1259243); note: nearly all actives have a fitted effect of over 50% in size; note: potency is the fitted concentration of half-maximal effect
Androgen receptor (Homo sapiens), sequence (P10275 whole entry, looked up): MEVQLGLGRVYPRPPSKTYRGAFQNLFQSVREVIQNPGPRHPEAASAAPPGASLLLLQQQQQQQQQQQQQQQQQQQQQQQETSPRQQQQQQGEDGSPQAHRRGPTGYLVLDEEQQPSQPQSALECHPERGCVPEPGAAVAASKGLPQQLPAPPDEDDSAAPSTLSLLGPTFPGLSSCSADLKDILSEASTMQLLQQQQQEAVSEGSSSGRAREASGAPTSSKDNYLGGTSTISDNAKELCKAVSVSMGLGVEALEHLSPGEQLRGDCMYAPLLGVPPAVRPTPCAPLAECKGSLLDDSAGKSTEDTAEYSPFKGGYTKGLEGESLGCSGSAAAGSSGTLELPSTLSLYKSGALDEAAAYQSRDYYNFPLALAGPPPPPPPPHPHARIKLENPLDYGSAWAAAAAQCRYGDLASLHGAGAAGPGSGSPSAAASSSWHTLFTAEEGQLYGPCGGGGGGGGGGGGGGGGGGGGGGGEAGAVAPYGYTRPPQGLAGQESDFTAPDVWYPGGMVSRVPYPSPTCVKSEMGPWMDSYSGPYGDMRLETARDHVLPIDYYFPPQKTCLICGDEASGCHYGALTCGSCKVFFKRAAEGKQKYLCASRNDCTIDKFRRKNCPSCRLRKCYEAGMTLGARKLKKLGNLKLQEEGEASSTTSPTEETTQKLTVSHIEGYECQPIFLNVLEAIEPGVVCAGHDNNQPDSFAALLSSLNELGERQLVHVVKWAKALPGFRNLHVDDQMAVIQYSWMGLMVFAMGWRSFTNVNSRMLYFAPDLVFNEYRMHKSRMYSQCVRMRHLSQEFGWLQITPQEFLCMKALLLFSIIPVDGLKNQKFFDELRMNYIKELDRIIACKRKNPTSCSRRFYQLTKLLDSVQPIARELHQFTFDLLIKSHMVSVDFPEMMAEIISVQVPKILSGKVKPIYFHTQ
Summary of the method: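 MDA-kb2 human breast carcinoma cells carrying an MMTV-luciferase reporter (AR- and GR-responsive) were plated, rested 5 hr at 37C, dosed with compounds, then stimulated with 0.5 nM R1881 (final) for 16 hr; luminescence was read after ONE-Glo.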

[3] = qHTS assay to identify small molecule phospholipidosis (PLD) inducers (AID 1259344; active = well fitted curve in the direction sought with a large enough effect; an effect the other way counts as inactive or inconclusive)
Summary of the method: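 HepG2 cells, 900/well, treated with compound plus LipidTOX Red for 24 h at 37 C; amiodarone positive and DMSO negative controls. Fixed with paraformaldehyde/Hoechst, then high-content imaging scored LipidTOX pit count and integrated intensity per well and per cell.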

[4] = qHTS assay to identify small molecule HDAC inhibitors (AID 1259364); note: nearly all actives have a fitted effect of over 45% in size; note: potency is the fitted concentration of half-maximal effect; for activity change, negative = inhibition: top concentration of the series differs between compounds
Summary of the method: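 Wild-type HCT-116 cells were plated overnight, exposed to compounds for 2 h at 37 °C, then given HDAC-Glo class I/II luminogenic reagent for 30 min at room temperature before luminescence was read.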

[5] = qHTS assay to identify small molecule HDAC inhibitors - cell viability counter screen (AID 1259365); note: series mostly up to about 92 µM; nearly all actives have a fitted effect of over 50% in size
Summary of the method: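 HCT-116 wild-type, overnight attachment; 2hr drug exposure, 37C; CellTiter-Glo luminescent ATP readout after 30min RT.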

[6] = qHTS assay to identify small molecule agonists of the sonic hedgehog signaling (Shh) pathway (AID 1259368; calls by dose curve; note: series mostly up to about 92 µM; nearly all actives have a fitted effect of over 15% in size)
Summary of the method: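 NIH/3T3-derived 3T3Gli1-Luc cells carrying a stably integrated Gli1 response element–firefly luciferase reporter were plated, left 4 hr at 37 C, then given compounds in DMSO for 24 hr. Luminescence was read 30 min after adding luciferase reagent.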

[7] = molecular target: Estrogen receptor (Homo sapiens) (UniProt P03372); experiment: qHTS assay to identify small molecule antagonists of the estrogen receptor alpha (ER-alpha) signaling pathway using the BG1 cell line in the presence of 0.1 nM 17-beta-estradiol (AID 1259244); note: nearly all actives have a fitted effect of over 50% in size; note: potency is the fitted concentration of half-maximal effect
Estrogen receptor (Homo sapiens), sequence (P03372 whole entry, looked up): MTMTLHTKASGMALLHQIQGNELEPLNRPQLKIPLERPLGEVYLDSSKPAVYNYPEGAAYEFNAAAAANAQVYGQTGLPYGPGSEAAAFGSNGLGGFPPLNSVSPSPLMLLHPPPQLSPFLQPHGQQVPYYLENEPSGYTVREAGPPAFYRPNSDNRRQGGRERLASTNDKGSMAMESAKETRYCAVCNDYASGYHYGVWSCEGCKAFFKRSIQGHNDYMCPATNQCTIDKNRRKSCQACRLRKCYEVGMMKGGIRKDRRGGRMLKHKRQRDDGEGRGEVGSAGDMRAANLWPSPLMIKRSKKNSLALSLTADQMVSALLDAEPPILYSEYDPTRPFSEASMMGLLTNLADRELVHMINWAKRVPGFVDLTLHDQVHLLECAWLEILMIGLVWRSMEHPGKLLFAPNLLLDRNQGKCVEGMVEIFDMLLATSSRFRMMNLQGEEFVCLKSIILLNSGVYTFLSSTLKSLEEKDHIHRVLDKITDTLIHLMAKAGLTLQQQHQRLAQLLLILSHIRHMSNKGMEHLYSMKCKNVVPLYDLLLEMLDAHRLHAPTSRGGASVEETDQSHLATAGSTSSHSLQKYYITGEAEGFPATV
Summary of the method: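 VM7Luc4E2 cells (endogenous full-length ER-alpha, stable 4xERE-luciferase) were grown 5 days in phenol red-free medium with charcoal-stripped FBS, then exposed 22 h at 37C to compounds plus 0.1 nM (final) 17beta-estradiol; ONE-Glo luminescence read-out.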

[8] = qHTS assay to identify small molecule agonists of the sonic hedgehog signaling (Shh) pathway - cell viability counter screen (AID 1259366); note: nearly all actives have a fitted effect of over 50% in size; note: potency is the fitted concentration of half-maximal effect
Summary of the method: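 Compounds in DMSO were pin-transferred onto 3T3 Gli1-Luc cells that had settled 4hr; plates then stood 24hr at 37C and 5% CO2. One hour before the end, CellTiter-Fluor was added and fluorescence recorded.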

[9] = qHTS assay to identify small molecule antagonists of the sonic hedgehog signaling (Shh) pathway - cell viability counter screen (AID 1259367); note: nearly all actives have a fitted effect of over 55% in size; note: potency is the fitted concentration of half-maximal effect
Summary of the method: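 NIH/3T3-derived Gli1-Luc reporter cells, 2,000/well, plated 4 hr before compound addition, then stimulated with conditioned medium for 24 hr at 37C. Viability measured in the same wells by CellTiter-Fluor fluorescence, reagent added at 23 hr for 1 hr.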

[10] = qHTS assay to identify small molecule antagonists of the sonic hedgehog signaling (Shh) pathway (AID 1259369; calls by dose curve; note: nearly all actives have a fitted effect of over 45% in size; note: potency is the fitted concentration of half-maximal effect)
Summary of the method: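 NIH/3T3-derived 3T3Gli1-Luc cells with stably integrated Gli1-Luc reporter were preincubated 4hr at 37 C, then given compounds in DMSO plus Shh conditioned medium and incubated 24hr. Firefly luciferase luminescence read after 30min reagent at room temperature.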
% is set by controls: 0 for no effect and ±100 for the full control effect.

CC[C@]12CCCN3CCc4c(n(c5ccccc45)C(=O)C1)[C@@H]32
inactive: Potency [1] | Potency [2] | Potency [3] | Potency [4] | outcome [5] | outcome [6]

O=C(NS(=O)(=O)/C=C/c1cccs1)c1ccc(F)cc1Br
inactive: Potency [1] | Potency [2] | Potency [7] | Potency [4] | outcome [5] | Potency [8] | Potency [9] | outcome [6]

COC(=O)CSc1cc(N=c2sc(=O)n3n2CCCC3)c(F)cc1Cl
inactive: Potency [1] | Potency [2] | outcome [5] | Potency [8] | Potency [9] | outcome [6]

Cc1cc(NC(=O)C(=O)O)cc(C)c1Oc1ccc(O)c2c1CCC2
inactive: Potency [1] | Potency [2] | Potency [7] | outcome [5] | Potency [9] | outcome [6] | Potency [10]

CC(C)CCCC(C)CCO (stereo not given)
inactive: Potency [1] | Potency [2] | Potency [7] | outcome [5] | Potency [8] | outcome [6]

CC(=O)SCc1ccco1
inactive: Potency [1] | Potency [2] | Potency [7] | Potency [4] | outcome [5] | Potency [8] | Potency [9] | outcome [6] | Potency [10]

O=[N+]([O-])c1cc[n+]([O-])cc1
inactive: Potency [1] | Potency [4] | outcome [5] | outcome [6]
active: Potency [2] 54.5 µM | Potency [7] 54.5 µM | Potency [9] 61.1 µM | Potency [10] 30.6 µM

CC(C)(C)c1cc(O)c(C(C)(C)C)cc1O
active: Potency [1] 54.5 µM | Potency [2] 19.3 µM | Potency [7] 43.3 µM | Potency [8] 61.1 µM | Potency [10] 30.6 µM
inactive: Potency [4] | outcome [5] | outcome [6]

C=C(C)C(=O)OC(C)C
inactive: Potency [1] | Potency [2] | Potency [7] | Potency [4] | outcome [5] | Potency [8] | Potency [9] | outcome [6] | Potency [10]

O=C(Cl)c1ccc([N+](=O)[O-])cc1
inactive: Potency [1] | Potency [2] | Potency [7] | Potency [4] | outcome [5] | Potency [8] | Potency [9] | outcome [6]

CCN(CC)CCOC(=O)C1(c2ccccc2)CCCC1
inactive: Potency [1] | Potency [2] | Potency [7] | Potency [3] | Potency [4] | outcome [5] | Potency [9] | outcome [6]

CCCOc1ccc2nc(NC(=O)OC)[nH]c2c1
inactive: Potency [1] | Potency [2] | Potency [7] | Potency [3] | outcome [5] | Potency [9] | outcome [6]

O=C(C(=O)c1ccc(Br)cc1)c1ccc(Br)cc1
inactive: viability change, negative = cytotoxic [1] -1.93% [at 19 µM] | activity, negative = inhibition [2] 66.2% [at 19 µM] | activity change, negative = cytotoxicity [5] -0.456% [at 19 µM] | viability change, negative = cytotoxic [8] 7.56% [at 19 µM] | viability change, negative = cytotoxic [9] -13.1% [at 19 µM] | activity change [6] -0.0641% [at 18.9 µM]
active: Potency [10] 6.78 µM

Cc1ccc(C(=O)C(C)CN2CCCCC2)cc1 (stereo not given)
inactive: Potency [1] | Potency [7] | Potency [3] | Potency [4] | outcome [5] | Potency [8] | Potency [9] | outcome [6] | Potency [10]

O=C1Nc2cc(Cl)ccc2Oc2ccccc21
inactive: Potency [1] | outcome [5] | Potency [8] | Potency [9] | outcome [6] | Potency [10]
active: Potency [2] 4.22 µM

NC(=S)N/N=C/c1cccnc1
inactive: Potency [1] | Potency [2] | Potency [3] | Potency [4] | outcome [5] | Potency [8] | Potency [9] | outcome [6] | Potency [10]

CC(C(=O)O)c1ccc(C(=O)c2ccccc2)s1 (stereo not given)
active: Potency [4] 6.68 µM
inactive: Potency [1] | Potency [2] | Potency [7] | Potency [3] | outcome [5] | Potency [8] | outcome [6]

COc1ccc(C(C)=O)cc1
inactive: Potency [1] | Potency [2] | Potency [7] | Potency [4] | outcome [5] | Potency [8] | Potency [9] | outcome [6] | Potency [10]

NCCCN(CCO)CCO
inactive: Potency [1] | Potency [2] | Potency [7] | Potency [4] | outcome [5] | Potency [8] | Potency [9] | outcome [6] | Potency [10]

O=C(O)Cn1c(C(=O)Nc2nc(-c3ccccc3Cl)cs2)cc2ccccc21
inactive: Potency [1] | Potency [7] | Potency [3] | Potency [4] | outcome [5] | Potency [8] | Potency [9] | outcome [6] | Potency [10]

O=C(O)c1cn(C2CC2)c2cc(Cl)c(F)cc2c1=O
inactive: Potency [1] | Potency [2] | Potency [7] | Potency [4] | outcome [5] | Potency [8] | Potency [9] | outcome [6] | Potency [10]

O=C(CCN1CCN2CCCC2C1)N1c2ccccc2Sc2ccc(Cl)cc21 (stereo not given)
inactive: viability change, negative = cytotoxic [1] -3.61% [at 19 µM] | activity, negative = inhibition [2] -18% [at 19 µM] | activity change, negative = inhibition [7] 3.86% [at 19 µM] | activity change, negative = inhibition [4] 3.91% [at 19 µM] | activity change, negative = cytotoxicity [5] -2.44% [at 19 µM] | activity change [6] -0.0401% [at 18.9 µM]

Cn1c(=O)c2c(ncn2CC(O)CO)n(C)c1=O (stereo not given)
inactive: Potency [1] | Potency [7] | Potency [3] | Potency [4] | outcome [5] | Potency [8] | Potency [9] | outcome [6] | Potency [10]

CCOc1nc2cccc(C(=O)O)c2n1Cc1ccc(-c2ccccc2-c2nn[nH]n2)cc1
inactive: Potency [1] | Potency [2] | Potency [7] | Potency [3] | Potency [4] | outcome [5] | Potency [8] | Potency [9] | outcome [6] | Potency [10]

COc1ccc2[nH]c(S(=O)Cc3ncc(C)c(OC)c3C)nc2n1 (stereo not given)
inactive: Potency [1] | Potency [7] | Potency [3] | Potency [4] | outcome [5] | Potency [8] | Potency [9] | outcome [6] | Potency [10]
